Screening data: PubChem, National Center for Advancing Translational Sciences (NCATS)
PNC inhibitor = perinucleolar compartment assembly inhibition | PC3M PTB-GFP, PNC prevalence imaging, 16 h; stronger effect = lower value | activity change (PNC), negative = inhibition, % at 10 µM | hit rate 3.1% among 140,000;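 active = readout at or below -70, meaning at least 70% loss of cells showing the perinucleolar compartment, a nuclear body marking cancer cells; inconclusive = readout between -30 and a set limit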;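 note: plate controls were DMSO wells for no effect and camptothecin positive control wells for full effect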
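Read-out is percentage of cells bearing a perinucleolar compartment, from automated 20x imaging of fixed, Hoechst-stained PC3M PTB-GFP cells. Cells were seeded 4 h, then exposed 16 h to compound (23 nl of library stock) in duplicate plates.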
ALDH1A1 block = inhibitors of human aldehyde dehydrogenase 1A1 | P00352 | Purified ALDH1A1, NADH fluorescence, propionaldehyde substrate | Potency, µM (top dose mostly 75.3 µM), inactives show at the highest dose activity, negative = inhibition, most hits filed as inhibitors | hit rate 7.3% among 220,000;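 note: potency is the fitted concentration of half-maximal effect; plate controls were no enzyme wells and a reference inhibitor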
HPGD block = HPGD (human) dehydrogenase inhibition | hit rate 4.3% among 150,000 | P15428 | AID 894 | purified HPGD, NADH fluorescence kinetic, PGE2 substrate | Potency, µM, inactives show top-dose activity change, negative = inhibition, most hits filed as inhibitors; note: potency is the fitted concentration of half-maximal effect
Target sequence (P15428 whole entry, looked up): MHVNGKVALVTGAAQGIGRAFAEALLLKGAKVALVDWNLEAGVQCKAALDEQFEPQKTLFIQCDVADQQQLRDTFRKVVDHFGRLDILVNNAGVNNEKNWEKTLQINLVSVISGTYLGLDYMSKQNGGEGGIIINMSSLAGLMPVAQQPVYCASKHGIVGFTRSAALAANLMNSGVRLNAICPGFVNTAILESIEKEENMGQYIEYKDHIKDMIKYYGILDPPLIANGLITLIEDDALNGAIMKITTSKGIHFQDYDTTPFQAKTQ
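NADH formation kinetics: reaction with 30 uM PGE2 and 1 mM NAD+ (final), 20 nM enzyme, Tris-HCl pH 8 with Tween 20, after 15 min compound preincubation at room temperature. Fluorescence change, last versus first of five reads.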
Numbers without * were called inactive; u = inconclusive; x = no result shown; ! = a repeat was not active; [ ] = remark or other dose. A selection: hits, their analogues and other compounds. The true share with any hit is near 11%. Unless noted, calls come from the whole dose curve; as a rule, active = well fitted inhibition curve with a large enough effect (not every such curve was filed as active); inconclusive = small, poorly fitted or top-dose-only effect, or another doubt; inactive = no such curve, though single readings can be large or run the other way. Unless noted, % is set by controls: 0 for no effect and ±100 for the full control effect.

SMILES	PNC inhibitor	ALDH1A1 block	HPGD block
CC(C)Cc1nn2c(N)c(/C=C3\C=Nc4ccccc43)c(=O)nc2s1	x	2.3%	x
Cc1cc(NC(=O)CCC(=O)N(CCC(C)C)CC(=O)NCC2CCCO2)no1 (configuration not stated)	-0.2	-5.2%	0.1%
Cn1cc(CN2CCC(N3CCNC(=O)CC3)CC2)c(-c2ccccc2F)n1	x	-6.4%	x
Cc1onc(-c2c(Cl)cccc2Cl)c1C(=O)Nn1cnnc1	-107.2*	7.2%	-13.3%
COC(=O)CC1=NN(c2ccc(OC)cc2)C(=O)/C1=C\c1ccc(Cl)cc1	u	-10.8%	25.1µM*
O=C(Nc1ccc2c(c1)nc1n2CCSC1)c1ccccc1	u	22.4µM*	-6.7%
CC(C)CCCC(C)C1CCC2C3CC=C4CC(O)CC[C@@]4(C)C3CC[C@@]12C (some centres not stated)	x	-5.0%	-18.9%
COc1ccc(NC(=O)CNS(=O)(=O)c2ccc(Cl)cc2)cc1OC	-113.8*	7.7%	-1.8%
COc1cccc(NC(=O)C2C3CCC4C(CCC32)C4(Cl)Cl)c1 (configuration not stated)	u	7.94µM*	-9.5%
CCOC(=O)c1c(-c2ccc(OC)cc2)csc1NC(=O)CCN1C(=O)c2ccccc2C1=O	u	35.5µM*	28.2µM*
C=CCSC[C@@H]1Nc2cc(Cl)c(S(N)(=O)=O)cc2S(=O)(=O)N1	x	4.6%[20.9 µM]	-8.7%
COc1ccc(/C=C/C(=O)OCCCN(C)C)cc1	x	-5.2%	x
Cc1ccc(C(=O)c2c[nH]cc2-c2ccccc2)cc1	19.3	4.2%	-12.9%
N#Cc1c(Cl)nc(N/N=C/c2ccccc2)c(Cl)c1Cl	-4.8	-4.3%	u
Cc1nn(C)c(Sc2ccccc2N)c1[N+](=O)[O-]	x	3.98µM*	x
CCN(C#N)c1nc(N(C)C)nc(N(C)C)n1	4.5	0.1%	-5.0%
COc1cccc(Nc2ncc3nc(-c4ccc(F)cc4)c(=O)n(CCC#N)c3n2)c1	x	1.8%	-8.8%
CNC(=S)N(Cc1ccc2c(c1)OCO2)C1CC(=O)N(c2ccc(F)cc2)C1=O (configuration not stated)	3.4	-1.8%	-6.4%
COC(=O)[C@@]1(Cc2ccccc2)[C@H]2c3cc(C(=O)N4CCCC4)n(Cc4c(CO)[nH]cc(C)c4=O)c3C[C@H]2CN1C(=O)c1ccccc1	x	-2.5%	-20.9%
CCCn1c(=O)c2ccccc2n2c(SCN3C(=O)c4ccccc4C3=O)nnc12	16.1	-7.2%	-9.3%
COc1c2ccoc2cc2oc(C)cc(=O)c12	x	-8.4%	u
Cc1cc(C)cc(OCC(=O)NCC2CCCO2)c1 (configuration not stated)	64.4	-3.8%	15.8µM*
COc1ccccc1NS(=O)(=O)c1ccc(O)c(C(=O)OCC(=O)c2ccc(Cl)cc2Cl)c1	x	1.12µM*	x
O=S(Cc1ccc(Br)cc1)Cc1nnc(SCc2ccc(Br)cc2)n1-c1ccccc1 (configuration not stated)	10.0	-3.6%	-0.9%
CC1CCc2c(sc3nc(CSc4ncn[nH]4)[nH]c(=O)c23)C1 (configuration not stated)	-18.8	u	x
SMILES	PNC inhibitor	ALDH1A1 block	HPGD block
COc1ccccc1-c1cncnc1NCc1cccs1	x	13.9%	x
CC(=O)c1cc(C#N)c(Oc2ccc(F)cc2)nc1C	7.2	-0.1%	1.4%
COc1ccc(N2CC(C(=O)Nc3nnc(SCc4ccccn4)s3)CC2=O)cc1 (configuration not stated)	u	u	-29.6%
Cc1cc(NC(=O)c2ccc([N+](=O)[O-])cc2Cl)ccc1NC(=O)c1ccco1	-4.8	8.0%	-6.9%
CN(C)C(=O)N1CCCC(C(=O)NCCc2ccccc2)C1 (configuration not stated)	9.5	u	u
O=C(Nc1ccc(S(=O)(=O)N2CCC(C(=O)NC3CCCCC3)CC2)cc1)c1ccco1	-24.9	u	u
O=C(c1ccc(-n2c(=O)c(=O)[nH]c3ccccc32)cc1)N1CCCN(Cc2ccccc2)CC1	x	u	-6.8%
COc1ccccc1OC[C@H](O)CO	x	1.2%[20.9 µM]	-3.5%
COc1ccccc1N1CCN(/N=C/c2cc(OC)c(O)c(OC)c2)CC1	30.7	15.8µM*	u
CCCOc1ccc(C(=O)NCC(c2ccco2)N(C)C)cc1 (configuration not stated)	u	u	-22.0%
[N-]=[N+]=CC(=O)COC(=O)c1ccccc1	x	2.7%[13.5 µM]	-1.0%
CCOc1ccccc1NC(=O)c1cccc(NC(=O)c2ccco2)c1	-86.0*	1.8%	-12.4%
CCOc1ccc(-c2nc(CSCC(=O)NC3CCCc4ccccc43)c(C)o2)cc1 (configuration not stated)	13.4	u	u
CCOc1ccc(N(Cc2cc3ccc(C)cc3[nH]c2=O)C(=O)COC)cc1	29.9	17.8µM*	-12.8%
O=C(NCCCCCCNC(=O)c1cccs1)c1cccs1	x	-2.5%	x
Cc1ccc(S(=O)(=O)Nc2ccc(NC(=O)CN3CCCCC3)cc2)cc1	50.4	-1.7%	2.3%
CN(C(=O)COc1ccc(C(C)(C)C)cc1)C1CCS(=O)(=O)C1 (configuration not stated)	-119.7*	0.7%	-2.3%
O=C(Nc1ccc(F)cc1)c1sc(Cl)nc1-c1ccccc1	-11.7	-5.8%	-9.8%
CC(c1ccc(F)cc1)n1c(-c2ccc3ccccc3n2)n[nH]c1=S (configuration not stated)	1.9	u	-26.9%
CC1CCN(C(=S)Nc2ccc(F)cc2)CC1	57.1	-0.3%	-5.2%
COc1ccc(C(=O)c2sc(Nc3ccccc3)c(C(=O)Nc3ccc(OC)c(OC)c3)c2N)cc1	35.9	17.8µM*	-14.3%
O=C(Cc1ccc(Br)cc1)c1ccc(O)cc1O	-17.7	2.1%	x
Clc1ccc2nncn2n1	x	-5.0%	x
Oc1ccccc1C1=NOC(O)(C(F)F)C1 (configuration not stated)	u	1.1%	15.8µM*
COCCn1c(SCC(=O)c2ccc3c(c2)OCCO3)nnc1C(C)C	6.5	10µM*	-8.8%
SMILES	PNC inhibitor	ALDH1A1 block	HPGD block
CCCc1nn2c(N)c(/C=C3\C=Nc4ccccc43)c(=O)nc2s1	-0.4	-1.0%	-9.6%
Cc1ccc(NC(=O)C2(NC(=O)c3ccccn3)CCCCC2)cc1Br	25.1	-14.9%	-15.8%
O=C(Cn1cncc1-c1ccc([N+](=O)[O-])cc1)Nc1ccccc1F	26.2	-0.3%	u
COc1ccnc(CSC(N)=Nc2ccccc2OC)c1	-81.2*	25.1µM*	-7.8%
NC(=O)CNC(=O)[C@@H]1CC2(CC(c3ccccc3)=NO2)CN1C(=O)c1ccc(Br)cc1 (some centres not stated)	20.0	5.2%	0.0%
CCSC1=C(C#N)C(c2ccc(C)s2)CC(=O)N1 (configuration not stated)	-17.0	u	-9.4%
CCOC(=O)C1(Cc2ccccc2C)CCCN(C(=O)CCc2cccnc2)C1 (configuration not stated)	x	4.6%	x
CC1C(NC(=O)/C(=N/OC(C)(C)C(=O)O)c2csc(N)n2)C(=O)N1S(=O)(=O)O (configuration not stated)	x	1.4%	-8.9%
CCN(CC)S(=O)(=O)c1ccc(-c2nnc(SCC(=O)Nc3ccc(OC)cc3)o2)cc1	53.3	-3.9%	-15.4%
Cc1nc(-c2ccccc2)sc1C(=O)NN	x	4.47µM*	x
O=C(Nc1ccc(S(=O)(=O)N2CCc3ccccc32)cc1)c1ccco1	26.4	25.1µM*	-19.3%
CN(C)S(=O)(=O)c1cccc(C(=O)Nc2cc(Cl)cc(Cl)c2)c1	u	u	-13.6%
O=C1CCCC2=C1C(c1ccc(OS(=O)(=O)c3ccc(Cl)cc3)cc1)C1=C(CCCC1=O)O2	50.8	u	-15.0%
Cc1ccc(NC(=O)NC2=NN(c3ccccc3)C(=O)/C2=C2/CCCN2C)cc1	x	7.08µM*	x
O=C1c2cccc(O)c2C(=O)c2c(O)cccc21	43.1	u	35.5µM*!
COc1ccc(NC2=NC(=S)N(c3ccccc3C)C23CCCCC3)cc1	35.6	-12.7%	-12.0%
Cc1oc(/N=C/c2ccccc2O)c(C#N)c1C	-24.8	u	-19.9%
COc1ccccc1N(CC(=O)NC(C)(C)C)S(=O)(=O)c1cccs1	33.6	0.7%	-15.3%
